Several values for one entry are separate records, joined by “and”; a condition that tells them apart may be missing. Equal values may be shown once. Inconclusive results are not listed. Activity calls are given as the source filed them.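 Rule for the calls, unless noted: active = normalized viability below 100% at a tested concentration; inactive = the rest.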
Key:
[1] = growth inhibition of DIPG glioma cells, dose response, cell-based, SU-DIPG-XVII, MIPE5.0, CellTiter-Glo, qHTS (AID 1347060; cut-off not given, nearly all actives have AC50 up to about 26 µM); settings: SU-DIPG-XVII viability, CellTiter-Glo ATP luminescence
[2] = growth inhibition of DIPG glioma cells, dose response, cell-based, SU-DIPG-XIII, MIPE5.0, CellTiter-Glo, qHTS (AID 1347064; cut-off not given, nearly all actives have AC50 up to about 23 µM); settings: SU-DIPG-XIII viability, CellTiter-Glo ATP luminescence
[3] = viability loss in pontine glioma line – cell-based, SU-DIPG-XXV, MIPE5.0, CellTiter-Glo, qHTS, dose response (AID 1347065; cut-off not given, nearly all actives have AC50 up to about 26 µM;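 note: cells exposed to compound for 48 hours before ATP readout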); settings: CellTiter-Glo ATP luminescence
[4] = SU-DIPG-VI glioma cell viability, MIPE4.0 library, CellTiter-Glo luminescence, qHTS (AID 1347066; cut-off not given, nearly all actives have AC50 up to about 30 µM;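 note: cells exposed to compound for 48 hours before readout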); settings: CellTiter-Glo ATP luminescence
[5] = JHH-DIPG-1 glioma cell viability, MIPE5.0 library, CellTiter-Glo luminescence, qHTS (AID 1347067; cut-off not given, nearly all actives have AC50 up to about 26 µM;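 note: cells exposed to compound for 48 hours before readout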); settings: JHH-DIPG-1 glioma viability, CellTiter-Glo ATP luminescence
[6] = SU-DIPG-XXV glioma cell viability, MIPE5.0 library, qHTS (AID 1347068; cut-off not given, nearly all actives have IC50 up to about 30 µM)
[7] = sensitizers of A549 cells to miR-34 induction, primary screen, imaging, A549 dox-inducible miR-34, nuclei and caspase counts (AID 1347080;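 active = compounds whose cell count with miR-34 switched on is under 0.7 times the count with it off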); settings: A549 miR-34 inducible, Hoechst nuclei count, 48 h
[8] = modifiers of HSF1 nuclear foci, imaging, Selleck Cancer Library (AID 1347162; in the data active = plate-normalised HSF1 focus index below about 0.46); settings: human cells, at 10 µM; SSMD: measured here: HSF1 foci SSMD mean; cell count: measured here: cell number; plate-normalised HSF1 focus index: stronger effect = lower value
[9] = survival rescue of mitochondrial mutant cells in low glucose, primary screen, MELAS cybrids, Rieske KO mouse fibroblasts, CellTiter-Glo (AID 1508586;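 active = mean z-score across replicates of 1.96 or higher in either the MELAS or the Rieske mutant cell line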;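 note: z relative to plate mean and SD of compound and empty wells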)
[10] = ovarian cancer cell viability with rucaparib, profiling panel, oncology-focused library, rucaparib conditional (AID 1508598); settings: patient-derived ovarian cancer cells, CellTiter-Glo viability, 144 h, stronger effect = lower value
[11] = LFS_MB_P medulloblastoma growth inhibition, cell-based, chromothripsis tumors, cisplatin or BGB combos (AID 1671449; in the data active = inhibition above about 80%;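 note: cells exposed for 96 hours; 0% = vehicle DMSO and 100% = killing by high DMSO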); settings: LFS_MB_P medulloblastoma cells
[12] = HDN33 neuroblastoma growth inhibition, cell-based, chromothripsis tumors, cisplatin or BGB combos (AID 1671450; in the data active = inhibition above about 80%;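 note: cells exposed to compound for four days; 0% = vehicle DMSO and 100% = cell killing by high DMSO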); settings: HDN33 neuroblastoma cells, stronger effect = higher value

NC(=O)c1ccc(I)c([N+](=O)[O-])c1
13.3% and -25.3%: inhibition ([12]; BGB combo, at 5 µM)
8450: cell count ([7]; measured here: total cells without miR-34 induction)
-7.86% and -37.5%: inhibition ([11]; measured here: combination with BGB IC40, at 0.005 µM)
7270: cell count ([7]; measured here: total cells with miR-34 induction, stronger effect = lower value)
5% and -21.1%: inhibition ([11]; measured here: combination with BGB IC40, at 0.05 µM)
-10.7% and -15.7%: inhibition ([11]; measured here: combination with cisplatin, at 5 µM, stronger effect = higher value)
6730: cell count [8]
-54.2% and -27.9%: inhibition ([11]; measured here: combination with cisplatin, at 0.5 µM, stronger effect = higher value)
inactive: outcome [1] | outcome [2] | outcome [3] | outcome [4] | outcome [5] | outcome [6] | fold change ([7]; stronger effect = lower value, cell number ratio, induced over uninduced) 0.861 | plate-normalised HSF1 focus index [8] 1.07 | z-score ([9]; MELAS cybrid survival, CellTiter-Glo 48 h, stronger effect = higher value) -0.444 | viability ([10]; at 0.000305 µM, OCI-C5x cells, with rucaparib 10 µM, 100% = cells with rucaparib alone) 109% | viability ([10]; at 0.000305 µM, OCI-C5x cells, without rucaparib) 119% | viability ([10]; at 0.00122 µM, OCI-C5x cells, with rucaparib 10 µM, 100% = cells with rucaparib alone) 110% | viability ([10]; at 0.00122 µM, OCI-C5x cells, without rucaparib) 116% | viability ([10]; at 0.00122 µM, OCI-P5x cells, with rucaparib 20 µM, 100% = cells with rucaparib alone) 102% | viability ([10]; at 0.00488 µM, OCI-C5x cells, with rucaparib 10 µM, 100% = cells with rucaparib alone) 113% | viability ([10]; at 0.00488 µM, OCI-C5x cells, without rucaparib) 127% | viability ([10]; at 0.00488 µM, OCI-P5x cells, with rucaparib 20 µM, 100% = cells with rucaparib alone) 101% | viability ([10]; at 0.00488 µM, OCI-P5x cells, without rucaparib) 102% | viability ([10]; at 0.0195 µM, OCI-C5x cells, with rucaparib 10 µM, 100% = cells with rucaparib alone) 127% | viability ([10]; at 0.0195 µM, OCI-C5x cells, without rucaparib) 126% | viability ([10]; at 0.0195 µM, OCI-P5x cells, with rucaparib 20 µM, 100% = cells with rucaparib alone) 103% | viability ([10]; at 0.0781 µM, OCI-C5x cells, with rucaparib 10 µM, 100% = cells with rucaparib alone) 119% | viability ([10]; at 0.0781 µM, OCI-C5x cells, without rucaparib) 117% | viability ([10]; at 0.0781 µM, OCI-P5x cells, without rucaparib) 102% | viability ([10]; at 0.313 µM, OCI-C5x cells, with rucaparib 10 µM, 100% = cells with rucaparib alone) 115% | viability ([10]; at 0.313 µM, OCI-C5x cells, without rucaparib) 117% | viability ([10]; at 0.313 µM, OCI-P5x cells, with rucaparib 20 µM, 100% = cells with rucaparib alone) 101% | viability ([10]; at 1.25 µM, OCI-C5x cells, with rucaparib 10 µM, 100% = cells with rucaparib alone) 114% | viability ([10]; at 1.25 µM, OCI-C5x cells, without rucaparib) 122% | viability ([10]; at 5 µM, OCI-C5x cells, with rucaparib 10 µM, 100% = cells with rucaparib alone) 102% | viability ([10]; at 5 µM, OCI-C5x cells, without rucaparib) 122% | viability ([10]; at 5 µM, OCI-P5x cells, with rucaparib 20 µM, 100% = cells with rucaparib alone) 110% | inhibition ([11]; at 0.5 µM, stronger effect = higher value) -30.4% and -3.77% | inhibition ([12]; at 0.5 µM) 0.82% and -18.3%
6.61% and -13.4%: inhibition ([12]; cisplatin combo, at 5 µM)
-4.77% and -10.4%: inhibition ([12]; measured here: with BGB IC20 combination, at 0.5 µM)
11.8% and -4.71%: inhibition ([11]; measured here: combination with BGB IC20, at 0.005 µM)
active: viability ([10]; at 0.000305 µM, OCI-P5x cells, with rucaparib 20 µM, 100% = cells with rucaparib alone) 98.3% | viability ([10]; at 0.000305 µM, OCI-P5x cells, without rucaparib) 94.7% | viability ([10]; at 0.00122 µM, OCI-P5x cells, without rucaparib) 97.6% | viability ([10]; at 0.0195 µM, OCI-P5x cells, without rucaparib) 95.1% | viability ([10]; at 0.0781 µM, OCI-P5x cells, with rucaparib 20 µM, 100% = cells with rucaparib alone) 97.2% | viability ([10]; at 0.313 µM, OCI-P5x cells, without rucaparib) 88.7% | viability ([10]; at 1.25 µM, OCI-P5x cells, with rucaparib 20 µM, 100% = cells with rucaparib alone) 94.9% | viability ([10]; at 1.25 µM, OCI-P5x cells, without rucaparib) 94.9% | viability ([10]; at 5 µM, OCI-P5x cells, without rucaparib) 91.7%
0.928: fold change ([7]; measured here: relative caspase fold change +Dox/-Dox)
1.45: SSMD [8]
0.628: z-score ([9]; Rieske KO mouse fibroblast survival, CellTiter-Glo 72 h)
